Measurements from PubChem BioAssay (NCATS).
Several values for one entry are separate records, joined by “and”; a condition that tells them apart may be missing. Equal values may be shown once. Activity calls are given as the source filed them. Calls come from the whole dose curve; as a rule, active = well fitted activation curve with a large enough effect; inconclusive = small, poorly fitted or top-dose-only effect; inactive = no such curve, though single readings can be large or run the other way.

biological target: Cytochrome P450 3A4 (Homo sapiens) (UniProt P08684); test: qHTS Assay for Activators of Cytochrome P450 3A4 (AID 885); conditions: recombinant CYP3A4, Luciferin-PPXE luminescence, 60 min; series mostly up to 57.1 µM; note: nearly all actives have a fitted effect of over 65% in size
Summary of the method: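 Human CYP3A4 dealkylates Luciferin-PPXE to luciferin, which luciferase detection converts to light. Substrate was at its KM (25uM), buffer 200mM KPO4, reaction 60 min at RT.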

Cytochrome P450 3A4 (Homo sapiens), sequence (P08684 whole entry, looked up): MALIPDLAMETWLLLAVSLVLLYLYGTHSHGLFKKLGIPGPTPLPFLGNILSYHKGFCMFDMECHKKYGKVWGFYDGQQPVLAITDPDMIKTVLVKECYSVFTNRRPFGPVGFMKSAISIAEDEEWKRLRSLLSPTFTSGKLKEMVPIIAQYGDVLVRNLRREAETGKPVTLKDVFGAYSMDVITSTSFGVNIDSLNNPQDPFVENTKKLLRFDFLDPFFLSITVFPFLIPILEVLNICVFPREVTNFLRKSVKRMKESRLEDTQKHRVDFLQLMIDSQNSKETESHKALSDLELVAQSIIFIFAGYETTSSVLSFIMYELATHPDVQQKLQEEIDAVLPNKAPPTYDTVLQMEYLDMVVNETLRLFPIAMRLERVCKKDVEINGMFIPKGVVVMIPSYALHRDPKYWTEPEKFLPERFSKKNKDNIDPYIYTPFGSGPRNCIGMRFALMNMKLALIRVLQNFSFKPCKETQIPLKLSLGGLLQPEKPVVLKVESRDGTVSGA

Potency, inactive:
COc1cccc(-c2cc(=O)c3ccc(OC)cc3o2)c1, COc1ccc(-c2coc3c(OC)c(OC)cc(O)c3c2=O)cc1, CNC1CCC(c2ccc(Cl)c(Cl)c2)c2ccccc21 (stereo unspecified), CC(C)c1c(O)ccc2c1CCC1C(C)(C)CCC[C@@]21C (stereo partly specified), COc1ccc(C2COc3c(ccc(O)c3OC)C2)c(OC)c1O (stereo unspecified), COc1cc(C2c3cc4c(cc3C(O)[C@H]3COC(=O)C23)OCO4)cc(OC)c1OC (stereo partly specified), C=C1C([C@@]2(C)C(OC(C)=O)CC(=O)O[C@@](C)(COC(C)=O)C2CC(=O)OC)C(OC=O)C(OC(=O)C(O)C(C)CC)[C@]2(C)C(c3ccoc3)CC(=O)C12O (stereo partly specified)

Activity change, positive = activation, inactive:
O=C1[C@@H]2[C@H]3[C@H](O)[C@H](O)C/C(=N/OC[C@@H](O)COCc4ccco4)[C@H]3CC[C@H]2C(=O)N1c1ccc(F)cc1F -44.4% [at 11.4 µM], C=CCc1cccc(C2C(C)CCC3C(=O)N4C(CCC(C)C4c4cccc(CC=C)c4)C(=O)N32)c1 (stereo unspecified) -58.4% [at 11.4 µM], C/C=C/OC(=O)NC(c1ccccc1)[C@]1(C(C)=O)CCCC1=O (stereo partly specified) -53.9% [at 11.4 µM], CC(=O)OC[C@@H]1O[C@@H](O/N=C2/C[C@@H](O)[C@@H](O)[C@@H]3[C@@H]4C(=O)N(c5cccc(Oc6ccccc6)c5)C(=O)[C@H]4CC[C@H]23)[C@H](OC(C)=O)[C@H](OC(C)=O)[C@@H]1OC(C)=O -36.6% [at 11.4 µM], CC(C)C(=O)N[C@@H]1CCCN1C(=O)/C=C\c1ccccc1 -30.2% [at 11.4 µM], CCc1cc2c(nc1CC)CCN(CC/C(C)=N/OC[C@@H](O)[C@@H]1O[C@@H]3OC(C)(C)O[C@@H]3[C@H]1O)C2 -30.5% [at 11.4 µM], CO[C@H]1COC(=O)C/C=C\[C@H](C)COC(=O)[C@@H](OCc2ccccc2)/C=C\[C@@H]1C -41.2% [at 11.4 µM], CCC12C=C(/C=C/c3ccccc3)C(CC)(C1)C(c1ccccc1)CC2=O (stereo unspecified) -32.8% [at 11.4 µM], C/C(CCN1CCc2nc(-c3ccccc3)c(-c3ccccc3)cc2C1)=N\OC[C@@H](C)[C@H](OCc1ccccc1)C(C)C -51.7% [at 11.4 µM], COc1ccc(COC(=O)N/N=C2/C[C@@H](O)[C@@H](O)[C@@H]3[C@@H]4C(=O)N(c5cccc(Oc6ccccc6)c5)C(=O)[C@H]4CC[C@@H]23)cc1 -30.5% [at 11.4 µM], C#CCCCO/N=C1/C[C@@H](O)[C@@H](O)[C@@H]2[C@@H]3C(=O)N(C4CCCCC4)C(=O)[C@H]3CC[C@H]12 -57% [at 11.4 µM], C=CC[C@@H]1C=C[C@@H](O/N=C\C[C@@H]2C=C[C@H](OC(C)=O)[C@H](COC(C)=O)O2)[C@@H](CO)O1 -49.3% [at 11.4 µM], CO[C@@H]1COC(=O)C/C=C\[C@H](C)COC(=O)[C@H](Cc2ccccc2)NC(=O)C/C=C\[C@H]1C -56.6% [at 11.4 µM], C[C@@H]1/C=C\CC(=O)OC[C@H](C)C(=O)N[C@@H](Cc2ccccc2)C(=O)OC1 -37.2% [at 11.4 µM], C/C(CCN1CCc2nc(-c3ccccc3)c(-c3ccccc3)cc2C1)=N\O[C@@H](C)CN1CCCc2nc(C)c(C)cc21 -58.8% [at 11.4 µM], C[C@@H]1O[C@H]2C3=C(C(=O)[C@H]4O[C@@H]4[C@H]3O)[C@@H]1[C@@H]1[C@@H](C)OC=C3[C@H](O)[C@H]4O[C@@H]4/C(=N\OCc4ccccc4)[C@]312 -31.8% [at 11.4 µM], CC(C)=CCC/C(C)=C/CO/N=C1/[C@H]2O[C@@H]2[C@@H](O)[C@H]2[C@H]1CCn1c(=O)n(Cc3cc4c(cc3Cl)OCO4)c(=O)n12 -56.5% [at 11.4 µM], C/C(CCN1CCc2nc(-c3ccccc3)c(-c3ccccc3)cc2C1)=N\O[C@@H](C)c1cn([C@H](CO)Cc2ccccc2)nn1 -54.2% [at 11.4 µM] and -52.4% [at 11.4 µM], CC1CCC2C(=O)OC(CN3C(=O)c4ccccc4C3=O)CN2C1c1ccc(Br)cc1 (stereo unspecified) -55.7% [at 11.4 µM]
